The values below come from PubChem BioAssay.

For one assay, the target named is Albumin (Bos taurus) (UniProt P02769). Kind of assay: bovine serum albumin binders on microarray, profiling panel, artefact control for SMM control protein annotation, biochemical, small-molecule microarray, Alexa647 label, 635/667 nm fluorescence (AID 1118).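 Further: score merges 667 nm emission intensity and signal-to-noise per printed compound spot.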 To be noted: BSA-A647 binding, fluorescence 635 nm, higher = more signal.
A short description of assay [1]: small-molecule microarray binders of probe aXIP, primary screen, biochemical, NeuroSMM set, 635/667 nm fluorescence (AID 1119).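 Further: probe is the protein aXip251-270 applied at 1 µg/mL to compound-printed slides; binding of probe to printed compounds measured as 667 nm fluorescence plus signal to noise.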 The note with it: higher = more signal, called active from +8 up or from −8 down.
The nature of assay [2]: small-molecule binders of probe aNOTCH3, primary screen, biochemical, small-molecule microarray, 635/667 nm fluorescence (AID 1120).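 Further: probe is a biotin-tagged antibody raised against NOTCH3 rather than NOTCH3 protein; score merges spot fluorescence near 667 nm with spot signal to noise.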 The note with it: higher = more signal.
Assay [3] is described as follows: small-molecule binders of probe aNOTCH2, primary screen, biochemical, small-molecule microarray, 635/667 nm fluorescence (AID 1121).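 Further: score merges feature fluorescence read at 667 nm with its signal to noise.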 To be noted: higher = more signal.
The target of assay [4] is Carbonic anhydrase 2 (Homo sapiens) (UniProt P00918). Nature of the assay: CAII small-molecule binders, profiling panel, biochemical, small-molecule microarray, Alexa647-labelled CAII (AID 1122). To be noted: CAII-A647 binding fluorescence, higher = more signal.
Assay [5] is described as follows: COS7 lysate on small-molecule microarray, probe aHis, 635 nm (AID 1123).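 Further: z-score combines 667nm fluorescence intensity with signal-to-noise per printed compound spot.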 To be noted: COS7 cell lysate, fluorescence, higher = more signal.
The nature of assay [6]: compound binding in COS7 lysate, probe aLAP1, primary screen, cell lysate, small-molecule microarray (AID 1124).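 Further: lysate comes from COS7 cells expressing LAP1 and is applied at 0.3 µg/mL; score merges spot fluorescence near 667 nm with signal-to-noise over triplicate slides.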 To be noted: probe aLAP1, fluorescence, higher = more signal.
The next assay has as its system Sam68 (KHDRBS1). Kind of assay: Sam68 small-molecule binders, primary screen, biochemical, small-molecule microarray, 635 nm fluorescence (AID 1125).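 Further: score merges 667 nm channel intensity with signal to noise over triplicate slides.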 The note with it: small-molecule microarray binding, higher = more signal.
For assay [7], the system named is Chordin-like protein 2 (CHRDL2). Kind of assay: CHRDL2 small-molecule binders, primary screen, biochemical, small-molecule microarray, 635 nm fluorescence (AID 1126).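 Further: printed compound slides probed with Chrdl2 protein at 4 µg/mL for 1 h at 4 C; score merges 667 nm emission intensity with signal to noise over three replicate slides.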 The note with it: small-molecule microarray binding, fluorescence 635 nm; higher = more signal.
Assay [8] has as its target Concanavalin-A (Canavalia ensiformis) (UniProt P02866). Nature of the assay: ConA small-molecule binders, primary screen, artefact control for SMM control protein annotation, biochemical, small-molecule microarray, Alexa647 label, 635 nm (AID 1127).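 Further: z combines 667 nm emission intensity with signal-to-noise across three replicate slides.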 The note with it: ConA-A647 binding fluorescence, higher = more signal.

The structures appear in SMILES notation. Active and inactive are the calls of the source.

Chain of Concanavalin-A (Canavalia ensiformis) (P02866 whole entry, looked up): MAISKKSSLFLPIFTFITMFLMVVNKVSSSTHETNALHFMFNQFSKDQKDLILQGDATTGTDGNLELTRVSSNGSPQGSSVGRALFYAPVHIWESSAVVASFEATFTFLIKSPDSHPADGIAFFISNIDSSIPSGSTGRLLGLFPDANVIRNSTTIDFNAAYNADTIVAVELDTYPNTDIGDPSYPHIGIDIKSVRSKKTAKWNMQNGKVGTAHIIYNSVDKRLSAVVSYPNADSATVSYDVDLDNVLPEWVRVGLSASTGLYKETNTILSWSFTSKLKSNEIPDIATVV
Chain of Albumin (Bos taurus) (P02769 whole entry, looked up): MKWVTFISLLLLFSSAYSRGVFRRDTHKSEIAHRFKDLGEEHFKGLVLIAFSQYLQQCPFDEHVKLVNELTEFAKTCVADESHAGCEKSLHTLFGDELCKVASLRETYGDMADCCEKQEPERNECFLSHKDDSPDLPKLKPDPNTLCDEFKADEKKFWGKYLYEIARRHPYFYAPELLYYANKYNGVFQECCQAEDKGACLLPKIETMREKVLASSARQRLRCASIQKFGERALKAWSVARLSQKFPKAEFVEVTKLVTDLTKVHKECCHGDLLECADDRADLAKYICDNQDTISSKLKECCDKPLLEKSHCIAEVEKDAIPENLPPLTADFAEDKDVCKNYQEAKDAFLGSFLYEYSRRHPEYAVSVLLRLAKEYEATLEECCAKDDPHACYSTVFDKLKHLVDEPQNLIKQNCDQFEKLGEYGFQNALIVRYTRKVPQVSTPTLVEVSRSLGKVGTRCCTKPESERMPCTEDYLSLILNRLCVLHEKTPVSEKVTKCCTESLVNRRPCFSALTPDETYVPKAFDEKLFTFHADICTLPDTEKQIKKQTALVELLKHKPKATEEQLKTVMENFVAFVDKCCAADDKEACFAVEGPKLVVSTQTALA

In the case of `[N-]=[N+]=NCc1ccccc1[C@@H]1OC(c2ccc(OCCCO)cc2)=N[C@]1(Cc1ccccc1N=[N+]=[N-])C(=O)NCC(O)CO` (stereo not given in full), the composite z-score in the assay with Albumin (Bos taurus) was 0.98; in assay [2], 0.409; in [3], 0.252; in [4] it was 0.614; in assay [5], 3.16; in assay [6], 0.695. Besides, the composite z-score was 1.32 in the assay on Sam68 (KHDRBS1), -0.703 in [7] and 1.11 in assay [8]. Further, the composite Z-score in assay [1] is 0.71 (inactive).
As to `O=C1O[C@@H](c2ccccc2)[C@@H](c2ccccc2)N2[C@@H](c3ccccc3OCCO)[C@]3(C(=O)Nc4ccc(C#CCCO)cc43)[C@@H](C(=O)NC[C@H](O)c3ccccc3)[C@H]12`, the composite z-score turned out to be 0.366 with Albumin (Bos taurus); 0.307 in assay [2]; 0.255 in assay [3]; 0.557 in assay [4]; 2.25 in [5]; 1.31 in assay [6]. In addition, the composite z-score was determined as 1.28 in the assay on Sam68 (KHDRBS1), 0.454 in [7] and 1.12 in assay [8]. The composite Z-score in [1] was 0.45 (inactive).
As to `CC(C)C(O)C1C=CC2C(=O)NC(=O)C2N1Nc1ccccn1` (stereo not given), the composite z-score with Albumin (Bos taurus) is 0.701; in assay [2], -0.0044; in assay [3] it was -0.0464; in assay [4], 0.722; in [5], 1.59; in assay [6] it was 0.331. For the same compound, the composite z-score with Sam68 (KHDRBS1) was 0.472; in assay [7], -0.369; in assay [8], 0.561. In addition, the composite Z-score in assay [1] is 0.316 (inactive).
For `Cc1ccccc1C(O)C1C=CC2C(=O)N(c3ccccc3)C(=O)C2N1Nc1ccccc1` (stereo not given), the composite z-score was 0.944 with Albumin (Bos taurus); 0.312 in assay [2]; -0.0485 in assay [3]; 0.781 in assay [4]; 2.94 in assay [5]; 0.0139 in [6]. Also, the composite z-score is 1.29 in the assay with Sam68 (KHDRBS1), -0.147 in [7] and 1.14 in [8]. In addition, the composite Z-score in [1] is 0.738 (inactive).
For `CC1CC/C=C\[C@H]2OC34C=CCN(C(C)(C)C)C(=O)[C@H]3N(CCCO)C(=O)[C@@H]4C2C(=O)O1` (stereo not given in full), the composite z-score in the assay with Albumin (Bos taurus) was -1.53; in [2], -0.155; in assay [3], -0.164; in assay [4], 0.916; in assay [5] it was 0.386; in assay [6] it was 0.71. In addition, the composite z-score was -0.307 in the assay on Sam68 (KHDRBS1), -0.286 in [7] and -0.532 in assay [8]. The composite Z-score in [1] was 0.398 (inactive).
`CC1CC/C=C\[C@H]2OC34C=CCN(c5ccc(Cl)cc5)C(=O)[C@H]3N(CCCCCCO)C(=O)[C@]4(C)C2C(=O)O1` (stereo not given in full): the composite z-score is -0.685 with Albumin (Bos taurus); -0.314 in assay [2]; 0.309 in assay [3]; 0.3 in assay [4]; 0.383 in assay [5]; -0.17 in [6]. Moreover, the composite z-score was -0.552 in the assay with Sam68 (KHDRBS1), -0.742 in assay [7] and -0.241 in assay [8]. The composite Z-score in assay [1] is 0.0185 (inactive).
On to `CCCNC(=O)[C@@]1(c2ccc([N+](=O)[O-])cc2)CC(=O)N(C(C)C)[C@@H]1c1ccc(CO)cc1`, for which the composite z-score in the assay with Albumin (Bos taurus) was 0.667; in assay [2], -0.344; in assay [3], -0.0876; in assay [4] it was 0.801; in assay [5], 1.7; in [6], 0.188. Besides, the values for the composite z-score (with Sam68 (KHDRBS1); in assay [7]; in [8]) were -0.626, -1.54 and -0.536, respectively. In addition, in [1], the composite Z-score was -0.0527 (inactive).
Consider `CN(C)CCCNC(=O)[C@@]1(Cc2ccccc2I)c2ccccc2C(=O)N(C2CCCCC2)[C@H]1c1ccc(CO)cc1`, for which the composite z-score in the assay with Albumin (Bos taurus) was 0.33; in assay [2] it was 0.417; in [3], 0.227; in assay [4] it was 0.443; in assay [5], 1.57; in assay [6], 0.653. The composite z-score in the assay on Sam68 (KHDRBS1) was 1.31; in [7], -0.0713; in assay [8] it was 1.16. Moreover, in assay [1], the composite Z-score was 0.56 (inactive).
Consider `C=CC[C@@]1(C(=O)OC)N=C(c2ccc(OCCCO)cc2)O[C@@H]1c1ccccc1N=[N+]=[N-]`, for which the composite z-score in the assay with Albumin (Bos taurus) is -1.11; in assay [2], 0.477; in assay [3], 0.12; in assay [4], 0.475; in assay [5] it was 2.76; in [6] it was 0.568. Moreover, the composite z-score in the assay on Sam68 (KHDRBS1) amounted to 1.29; in [7], 1.33; in [8] it was 0.896. Moreover, the composite Z-score in assay [1] was 0.721 (inactive).
Turning to `COCCn1c(C(=O)N(C)C)cc2c1C[C@H]1CN(C(=O)c3ccccc3)[C@@](Cc3ccc(OC)cc3)(C(=O)OC)[C@@H]21`, the composite z-score was 0.507 with Albumin (Bos taurus); 0.32 in assay [2]; 0.0323 in assay [3]; 0.659 in [4]; 2.94 in [5]; 0.294 in assay [6]. Besides, the figures for the composite z-score (with Sam68 (KHDRBS1); in [7]; in [8]) were 0.914, -0.545 and 0.732, respectively. For the same compound, the composite Z-score in assay [1] was -0.0775 (inactive).
As to `CCCC=C(CCC)[C@@H](NC(=O)OCC(C)C)c1ccc(C(=O)OC)cc1`, the composite z-score is -0.0782 with Albumin (Bos taurus); -0.0328 in assay [2]; -0.15 in [3]; 0.133 in assay [4]; 0.141 in assay [5]; 0.35 in assay [6]. Besides, the composite z-score came to 0.687 in the assay with Sam68 (KHDRBS1), 0.436 in assay [7] and 0.256 in assay [8]. Besides, in assay [1], the composite Z-score is -0.773 (inactive).
For `CCOC(=O)C[C@H]1[C@H](OC(=O)c2cc3ccccc3oc2=O)[C@@H](NC(=O)CC(C)C)c2cc(OCCCO)ccc2N1C(=O)Cc1ccc(OC)cc1`, the composite z-score in the assay with Albumin (Bos taurus) was 0.136; in assay [2], -0.0376; in assay [3], -0.146; in assay [4], 0.607; in [5], 0.935; in assay [6] it was 0.18. For the same compound, the figures for the composite z-score (with Sam68 (KHDRBS1); in assay [7]; in [8]) were 0.887, 0.0676 and 0.433, respectively. Moreover, the composite Z-score in [1] was 0.642 (inactive).
For the compound `CCOC(=O)C[C@H]1[C@H](OC(=O)Cc2ccc3c(c2)OCO3)[C@@H](NC(=O)c2ccc3ccccc3n2)c2cc(OCCCO)ccc2N1C(=O)Cc1ccc(OC)cc1`, the composite z-score was 0.635 with Albumin (Bos taurus); 0.169 in [2]; -0.0286 in assay [3]; 0.276 in assay [4]; 0.654 in [5]; 0.0887 in assay [6]. For the same compound, the composite z-score in the assay on Sam68 (KHDRBS1) was 0.91; in assay [7], -0.17; in [8] it was 0.774. Besides, in assay [1], the composite Z-score was 0.378 (inactive).
